Some test systems named below: NCI-H23 lung; NCI-H226 lung; NCI-H322M lung; HOP-62 NSCLC; NCI-H460 lung; HOP-92 NSCLC; NCI-H522 lung; A549/ATCC NSCLC; 786-0 renal; COLO 205 colon.
Holding throughout (assay): NCI-60 one-dose screen, 48 h (100 = growth as untreated, 0 = no growth, -100 = all killed)
What all share (conditions): 10 µM unless noted

The panel holds about 83,000 compounds, 20% with a hit somewhere; the sample as a whole holds those more often.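 The endpoint reported here, percent growth, reads 100 for growth as untreated, 0 for no net growth and -100 for all cells dead.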 A number with no mark means an inactive call. Calls of active or inactive are those of the source. Rule for the calls: active = growth percent below 10; inactive = the rest.

Turning to `N#CC1CCc2c(c(-c3ccc4nc(N)sc4c3)nc3ccc4[nH]ncc4c23)C1` (stereo not given), the growth was 36.9% with NCI-H23 lung; 51.1% in the test with NCI-H226 lung; 70.5% with NCI-H322M lung; 54.5% with HOP-62 NSCLC; 12.4% with NCI-H460 lung; 70.3% with HOP-92 NSCLC. Also, the growth with NCI-H522 lung was 40.2%; in the test on A549/ATCC NSCLC, 46%; with 786-0 renal, 49.3%; in the test on COLO 205 colon, 40.5%.
For the compound `O=c1cc(-c2ccccc2)[nH]c2ncc(-c3ccc(F)cc3)n12`, the growth in the test on NCI-H23 lung is 72.2%; with NCI-H226 lung, 86.6%; in the test on NCI-H322M lung it was 94.2%; in the test with HOP-62 NSCLC it was 67.7%; with NCI-H460 lung it was 47.4%; in the test on HOP-92 NSCLC it was 54.9%. Also, the growth is 36% with NCI-H522 lung, 66.2% with A549/ATCC NSCLC, 79.5% in the test with 786-0 renal and 77.4% in the test with COLO 205 colon.
As to `CN1CCN(c2ccc3nc4c(nc3c2C(F)(F)F)C(=O)c2ncccc2C4=O)CC1`, the growth in the test with NCI-H23 lung is -39.7% (active); in the test on NCI-H226 lung, -78.9% (active); in the test on NCI-H322M lung, 36.6%; in the test with HOP-62 NSCLC, -63.3% (active); with NCI-H460 lung, -56.6% (active); in the test on HOP-92 NSCLC, 27.5%. The growth was -67.5% (active) in the test with NCI-H522 lung, -36.2% (active) in the test on A549/ATCC NSCLC, 36.7% with 786-0 renal and -95% (active) in the test on COLO 205 colon.
For `O=C(O)COc1ccc(Cl)c(Cl)c1`, the growth with NCI-H23 lung was 99%; in the test with NCI-H226 lung, 94.1%; in the test with NCI-H322M lung, 120%; in the test on HOP-62 NSCLC, 100%; with NCI-H460 lung it was 109%; in the test on HOP-92 NSCLC, 90.2%. Also, the growth is 102% with NCI-H522 lung, 107% with A549/ATCC NSCLC, 104% with 786-0 renal and 115% in the test with COLO 205 colon.
Regarding `COc1ccccc1N(C(C)=O)C1=C(Cl)C(=O)c2ccccc2C1=O`, the growth with NCI-H23 lung is -12.1% (active); in the test on NCI-H226 lung it was 23.7%; with NCI-H322M lung, 38%; with HOP-62 NSCLC, 38.6%; in the test on NCI-H460 lung, 4.81% (active); in the test on HOP-92 NSCLC, -14.9% (active). In addition, the growth is -78% (active) in the test on NCI-H522 lung, 8.36% (active) in the test with A549/ATCC NSCLC, 37.2% in the test with 786-0 renal and -11.7% (active) in the test on COLO 205 colon.
On to `O=P(O)(O)OCC1OC(n2cnc3c(NCc4ccco4)ncnc32)C(O)C1O` (stereo not given), for which the growth is 18% in the test on NCI-H23 lung; 20.4% with NCI-H226 lung; 28.3% in the test with NCI-H322M lung; 16% with HOP-62 NSCLC; 12.6% in the test on NCI-H460 lung; -7.22% (active) with HOP-92 NSCLC. Further, the growth in the test with NCI-H522 lung is -32.7% (active); with A549/ATCC NSCLC, 7.15% (active); in the test with 786-0 renal it was 10.5%; with COLO 205 colon, 22.8%.
Take `COC(=O)c1c2c(n3ccccc13)C(=O)c1ccccc1C2=O`: the growth was 44.9% in the test on NCI-H23 lung; 73.8% in the test with NCI-H226 lung; 23.5% in the test on NCI-H322M lung; 68.7% with HOP-62 NSCLC; 1.15% (active) with NCI-H460 lung; 77.8% in the test on HOP-92 NSCLC. Further, the growth is 54.4% in the test with NCI-H522 lung, -49.1% (active) in the test with A549/ATCC NSCLC, 71.5% in the test with 786-0 renal and 28.1% in the test with COLO 205 colon.
For `CCc1ccc(CCC(=O)Nc2ncc(Cc3cc(Cl)ccc3Cl)s2)o1`, the growth in the test on NCI-H23 lung is 48.4%; in the test with NCI-H226 lung, 42.8%; with NCI-H322M lung, 36.7%; with HOP-62 NSCLC, 29.9%; in the test with NCI-H460 lung it was 10.3%; with HOP-92 NSCLC it was 51.6%. Besides, the growth in the test with NCI-H522 lung was 3.35% (active); in the test on A549/ATCC NSCLC it was 22.5%; in the test on 786-0 renal, 30.5%; in the test with COLO 205 colon it was 8.61% (active).
Turning to `CCOC(=O)C(=Cc1ccc(-c2ccccc2)cc1)C(=O)OCC`, the growth in the test on NCI-H23 lung is 38.6%; in the test on NCI-H226 lung, 46.5%; in the test on NCI-H322M lung, 78.4%; with HOP-62 NSCLC, 73.7%; with NCI-H460 lung it was 78%; with HOP-92 NSCLC, 63.2%. Further, the growth in the test on NCI-H522 lung is 26%; in the test with A549/ATCC NSCLC it was 49.6%; in the test on 786-0 renal it was 43.1%; in the test on COLO 205 colon it was 55.6%.
As to `CC1=C(C(=O)Nc2nc(-c3ccc(Cl)cc3)cs2)[C@H](c2ccc(O)cc2)NC(=O)N1`, the growth is 101% in the test with NCI-H23 lung; 87.8% in the test with NCI-H226 lung; 88.3% in the test on NCI-H322M lung; 99.1% with HOP-62 NSCLC; 104% with NCI-H460 lung; 100% in the test on HOP-92 NSCLC. For the same compound, the growth in the test with NCI-H522 lung was 90.5%; with A549/ATCC NSCLC, 95.1%; with 786-0 renal, 97.8%; in the test with COLO 205 colon, 110%.
On to `CN(C)S(=O)(=O)Oc1ccc(-c2sc3cc(OS(=O)(=O)N(C)C)ccc3c2C(=O)c2ccc(OCCN3CCCCC3)cc2)cc1`, for which the growth with NCI-H23 lung was 74.4%; in the test with NCI-H226 lung it was 64.6%; in the test on NCI-H322M lung, 87.9%; in the test with HOP-62 NSCLC it was 49.8%; in the test on NCI-H460 lung, 32.2%; in the test on HOP-92 NSCLC, 28.5%. Moreover, the growth with NCI-H522 lung is 39.6%; in the test on A549/ATCC NSCLC, 52.7%; in the test on 786-0 renal, 21.5%; in the test on COLO 205 colon, 36.1%.
With `c1nc2ccc(-c3cc4ccc5[nH]ncc5c4c4c3CCCC4)cc2[nH]1`, the growth in the test on NCI-H23 lung is 78.8%; in the test on NCI-H226 lung, 57.1%; in the test with NCI-H322M lung, 41%; in the test on HOP-62 NSCLC, 74.3%; in the test with NCI-H460 lung it was 63.1%; in the test on HOP-92 NSCLC it was 66%. Besides, the growth was 37.5% in the test with NCI-H522 lung, 65.1% in the test on A549/ATCC NSCLC, 43.6% in the test on 786-0 renal and 52.2% with COLO 205 colon.

The record behind these values is PubChem BioAssay (NCI).
